The results in this text go back to PubChem BioAssay.

A word on the inhibition: it is the relative decrease from the control value, in per cent.

Assay [1] is described as follows: inhibitors of TNFa-induced NFkB p65 translocation, primary screen, imaging, HUVEC, MLSMR starter and 10KST1 sets (AID 438;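 active = inhibition above 20% together with a positive visual image hit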;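 note: compound added about 3h40 before a 20 min TNFalpha stimulation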;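 for inhibition: signal is the nuclear over cytoplasmic p65 intensity ratio per well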). Particulars: HUVEC TNFa-induced p65 nuclear translocation; cell count: measured here: nuclei count (cytotoxicity indicator), at 2.08 µM; inhibition: at 2 µM, stronger effect = higher value, 0% TNFa-plus-vehicle, 100% no-TNFa wells.
A short description of assay [2]: reduction of polyQ htt aggregates in cells – imaging, exon1htt(103Q)mCFP cells, high-content imaging, primary screen (AID 483;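 active = visual image review flags a hit and inhibition of aggregation exceeds 20%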;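 note: compound exposure lasted 3 days before fixation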;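 for nuclei count: percent of the per-plate median nuclei count of sample wells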). Particulars: exon1htt(103Q)mCFP cell line, aggregate imaging, at 2 µM; inhibition of aggregation: stronger effect = higher value; nuclei count: measured here: cell count, toxicity.
Assay [3] can be described thus: endothelial E-selectin expression blockers – imaging, HUVEC, immunofluorescence, MLSMR starter and 10KST1 sets, primary screen (AID 487;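 active = visually confirmed hit in the image check and inhibition above 20%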;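 for inhibition: signal is fraction of cell area covered by stained E-selectin grains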;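 for nuclei count: 100% = median nuclei count of all wells on the same plate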). To be noted: HUVEC TNFalpha-induced E-selectin immunofluorescence imaging, at 2 µM; inhibition: stronger effect = higher value; nuclei count: measured here: cell number, toxicity.
Assay [4] is described as follows: Primary imaging screen for DUSP6 inhibitors that restore phospho-Erk in transfected HeLa cells, chemical complementation (AID 609;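 active = compounds giving at least 50% inhibition in the cell-based MKP-3 phosphatase rescue imaging test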;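 for inhibition: phospho-Erk level distribution per well compared with pooled transfected vehicle control wells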). To be noted: HeLa MKP-3 transfected, phospho-Erk imaging KS statistic, at 10 µM, cells stimulated with TPA for 15 min.
Assay [5] deals with Dual specificity protein phosphatase 6 (Homo sapiens) (UniProt Q16828). The assay is described as above. To be noted: HeLa MKP-3 transfected, phospho-Erk imaging KS statistic; at 10 µM; stronger effect = higher value; cells stimulated with TPA for 15 min.
Dual specificity protein phosphatase 6 (Homo sapiens), sequence (Q16828 whole entry, looked up): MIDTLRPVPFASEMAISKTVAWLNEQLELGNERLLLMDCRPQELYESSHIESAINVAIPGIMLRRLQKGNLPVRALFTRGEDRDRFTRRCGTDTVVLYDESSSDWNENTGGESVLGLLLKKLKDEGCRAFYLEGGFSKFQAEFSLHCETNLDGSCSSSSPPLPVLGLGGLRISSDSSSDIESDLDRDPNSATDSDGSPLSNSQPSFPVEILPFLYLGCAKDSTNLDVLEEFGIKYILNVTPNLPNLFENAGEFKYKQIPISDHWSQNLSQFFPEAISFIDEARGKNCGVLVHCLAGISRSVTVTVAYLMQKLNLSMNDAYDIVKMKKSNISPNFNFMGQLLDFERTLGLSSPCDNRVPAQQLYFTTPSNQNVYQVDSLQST
The target in assay [6] is Voltage-gated potassium channel subunit beta-2 (Rattus norvegicus) (UniProt P62483). In words: inhibitors of rat Kvbeta2 reductase activity – biochemical, NADPH fluorescence, primary screen (AID 622;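 active = fluorescence slope higher than the sample average by over 3 SD, cut at about -0.22 in these data, passing the limit was not always enough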;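 note: slope of raw intensity against log time taken from 70 to 1610 s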). To be noted: recombinant KvBeta, 4-cyanobenzaldehyde reduction, at 10 µM, stronger effect = higher value.
Voltage-gated potassium channel subunit beta-2 (Rattus norvegicus), sequence (P62483 whole entry, looked up): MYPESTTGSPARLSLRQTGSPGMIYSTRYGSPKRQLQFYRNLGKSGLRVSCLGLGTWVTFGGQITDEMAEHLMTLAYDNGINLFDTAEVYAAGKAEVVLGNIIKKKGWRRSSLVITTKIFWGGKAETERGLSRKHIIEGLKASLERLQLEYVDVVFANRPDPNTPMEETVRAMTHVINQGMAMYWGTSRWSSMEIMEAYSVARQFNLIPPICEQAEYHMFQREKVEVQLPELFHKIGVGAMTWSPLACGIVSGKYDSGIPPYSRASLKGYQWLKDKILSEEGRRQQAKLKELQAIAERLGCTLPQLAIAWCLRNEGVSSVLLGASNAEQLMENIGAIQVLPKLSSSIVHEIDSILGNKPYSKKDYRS
Assay [7] has the same target. In words: enhancers of rat Kvbeta2 NADPH turnover – biochemical, NADPH fluorescence, primary screen (AID 623;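 active = NADPH fluorescence slope more negative than the mean of all samples by about 3 SD, 99.7% confidence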;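 note: fluorescence intensity change per second fitted from 20 to 320 s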). Particulars: Recombinant KvBeta, NADPH fluorescence decrease slope, 10 min; at 10 µM; stronger effect = lower value.
The target of assay [8] is Alpha-2C adrenergic receptor (Homo sapiens) (UniProt P18825). In words: compounds altering alpha2C-coupled GIRK flux – cell-based, HEK293 alpha2C/GIRK1/2, thallium flux, primary screen (AID 624;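 active = fluorescence slope after compound addition differing from the mean of all screened samples at 99.7% confidence, in either direction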;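 note: slope of fluorescence ratio to pre-addition baseline per second over 15 to 24 s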). Particulars: thallium flux BTC fluorescence, at 10 µM, actives lie on both sides.
Alpha-2C adrenergic receptor (Homo sapiens), sequence (P18825 whole entry, looked up): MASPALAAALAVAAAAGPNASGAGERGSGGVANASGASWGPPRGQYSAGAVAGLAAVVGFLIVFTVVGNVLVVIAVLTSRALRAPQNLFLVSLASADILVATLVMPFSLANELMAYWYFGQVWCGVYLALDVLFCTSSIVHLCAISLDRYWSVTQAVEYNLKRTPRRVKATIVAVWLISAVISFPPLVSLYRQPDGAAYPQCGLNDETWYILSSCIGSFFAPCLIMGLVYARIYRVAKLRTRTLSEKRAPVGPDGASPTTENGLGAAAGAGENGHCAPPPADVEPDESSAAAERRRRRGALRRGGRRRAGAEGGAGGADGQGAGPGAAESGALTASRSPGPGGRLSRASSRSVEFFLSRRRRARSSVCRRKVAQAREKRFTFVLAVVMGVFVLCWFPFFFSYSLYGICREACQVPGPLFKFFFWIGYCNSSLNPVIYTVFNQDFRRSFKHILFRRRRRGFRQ
Assay [9] can be described thus: inhibitors of larval lipid processing in zebrafish, primary screen, whole organism, PED6 fluorescence, gall bladder and intestine (AID 686;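 active = a full or partial loss of lipid-probe fluorescence in the fish gall bladder, intestine or both, judged by eye; inactive = no fluorescence loss, or compound toxic to the fish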;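 note: larvae 5 to 7 days old with five fish per well; signal comes from phospholipase A2 cleavage of quenched PED6 carried via bile; overnight exposure to compound and PED6 before scoring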). To be noted: Zebrafish larvae PED6 lipid processing, fluorescence scoring; screened at 20 µM (by protocol).
Assay [10] is described as follows: loss of swimming-algae plug formation – whole organism, Chlamydomonas reinhardtii, WT vs cilia-less mutant, absorbance, 96-well, primary screen (AID 463189).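 Note: 0% = wild type cc124 cells in DMSO and 100% = ciliumless bld1 mutant cells.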 To be noted: Chlamydomonas reinhardtii gravitaxis, OD600 absorbance, 2 days; at 10 µM; stronger effect = higher value.
The nature of assay [11]: blockers of RIG-like receptor reporter activation – cell-based, Sendai virus stimulus, luciferase, 10K MLSCN set, TLR/RLR signaling modifier project, primary screen (AID 602276;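 active = inhibition at or above 50% at 10 µM; inactive = inhibition below 50%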;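 note: firefly luciferase from ISG56 promoter only with Renilla not read in this screen; 0% = Sendai virus plus DMSO and 100% = medium plus DMSO without virus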). To be noted: HEK293 RL24 IRF3 luciferase reporter, at 10 µM, stronger effect = higher value. For orientation: Reporter assays use an easily measured gene product as a stand-in for the process of interest.
Assay [12] in a line: TLR3 IRF3 reporter activation blockers – cell-based, poly I:C stimulus, luciferase, 10K MLSCN set, primary screen (AID 602277;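 active = inhibition of the reporter signal at or above 50%; inactive = inhibition below 50%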). To be noted: HEK293-TLR3 RL24 IRF3 luciferase reporter, at 10 µM, stronger effect = higher value.
Setting [13] is: measured here: cell density z-score.
Setting [14] is: measured here: nuclear c-Myc green intensity z-score.
Setting [15] is: measured here: nuclear pErk red intensity z-score, stronger effect = higher value.

Structures are written as SMILES. “And” between values parts separate entries of the source, which are not always exact repeats. Equal values may be shown once. The source made the active and inactive calls.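 Rule for the calls, unless noted: active = inhibition at or above 50% relative to wild type and mutant plate controls; inactive = inhibition below 50%.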

For the compound `OCCN(CCO)c1nc(N2CCCCC2)c2nc(N(CCO)CCO)nc(N3CCCCC3)c2n1`, the cell count in assay [1] amounted to 547. For the same compound, the inhibition in assay [1] is -6.1% (inactive); in [3], -59.7% (inactive); in [5] it was -0.493% (inactive); in [10], 1.16% (inactive) and 19.1% (inactive); in [11] it was 10.6% (inactive); in [12] it was -14.4% (inactive). Besides, in assay [2], the inhibition of aggregation is -4% (inactive). For the same compound, the nuclei count in [2] was 110%; in [3], 134%. In addition, the values for the z-score in assay [4] (setting [13]), in [4] (setting [14]) and in assay [4] (setting [15]) were 0.412, 0.0897 and 0.61, respectively. Moreover, the fluorescence slope in assay [6] was -0.056 (active). The NADPH fluorescence slope in assay [7] is -1.2e-07 (inactive). The slope in assay [8] was 0 (inactive). Further, the compound was classed as inactive in assay [9].
`C[C@]12CC[C@H]3[C@@H](CCC4=CC(=O)CC[C@@]43C)[C@@H]1CC[C@@H]2C(=O)CO`: in [1], the cell count stood at 632. Moreover, the inhibition in [1] was -0.8% (inactive); in [3], -114% (inactive); in assay [5], -2.46% (inactive); in [10], -3.19% (inactive); in assay [11], 1.11% (inactive); in assay [12], 43.7% (inactive). In assay [2], the inhibition of aggregation is 4.5% (inactive). Also, the nuclei count came to 37.5% in [2] and 118% in assay [3]. Also, the z-score is -0.564 in assay [4] (setting [13]), -1.57 in [4] (setting [14]) and -0.166 in assay [4] (setting [15]). Moreover, in assay [6], the fluorescence slope is -0.521 (inactive). The NADPH fluorescence slope in assay [7] is -1e-05 (inactive). Moreover, the slope in assay [8] is 0.00387 (inactive). In assay [9], the call was inactive.
Take `CCC(=O)c1ccc(O)cc1`: the cell count in assay [1] was found to be 663. Also, the inhibition in assay [1] was 0.5% (inactive); in assay [3] it was -19.7% (inactive); in assay [5], 19% (inactive); in assay [10], -6.67% (inactive); in [11], 13.6% (inactive); in [12], 5.36% (inactive). In addition, the inhibition of aggregation in assay [2] was -14% (inactive). The nuclei count in assay [2] was 101%; in [3], 118%. For the same compound, the z-score in assay [4] (setting [13]) is -0.298; in assay [4] (setting [14]), -0.183; in [4] (setting [15]), 0.759. Besides, in assay [6], the fluorescence slope was -0.496 (inactive). In assay [7], the NADPH fluorescence slope is 8.5e-06 (inactive). In addition, the slope in [8] is 0.00491 (inactive). Besides, the compound was classed as inactive in assay [9].
Turning to `N#Cc1c(N)n(CCOC(=O)c2cccc(Br)c2)c2nc3ccccc3nc12`, in assay [1], the cell count was 592. Also, the inhibition in assay [1] is 0.6% (inactive); in assay [3], -20.6% (inactive); in assay [5], -1.12% (inactive); in assay [10] it was 15.2% (inactive); in assay [11], 16.3% (inactive); in assay [12], 30.6% (inactive). Also, the inhibition of aggregation in assay [2] was -46.7% (inactive). The nuclei count stood at 75.5% in assay [2] and 108% in assay [3]. The z-score was 1.33 in [4] (setting [13]), -2.21 in assay [4] (setting [14]) and -0.755 in assay [4] (setting [15]). For the same compound, the fluorescence slope in assay [6] is -0.434 (inactive). Besides, the NADPH fluorescence slope in assay [7] is -0.000171 (inactive). In assay [8], the slope was 0.00581 (inactive). In addition, in assay [9], the result was inactive.
Regarding `CN1C(C(=O)Nc2ccccn2)=C(O)c2ccccc2S1(=O)=O`, the cell count in [1] was 593 and 424. Besides, the inhibition was -2.6% (inactive) and -16.7% (inactive) in assay [1]; -30.1% (inactive) and -244% (inactive) in assay [3]; 11.3% (inactive) and 2.71% (inactive) in assay [5]; 7.21% (inactive) and 26% (inactive) and -1.23% (inactive) in [10]; -0.169% (inactive) in assay [11]; -2.96% (inactive) in assay [12]. Further, the inhibition of aggregation in assay [2] was -13.6% (inactive). Besides, the nuclei count was 111% in [2]; 112% and 218% in assay [3]. Moreover, the z-score in assay [4] (setting [13]) was 0.668 and -0.761; in assay [4] (setting [14]) it was 0.887 and -0.948; in assay [4] (setting [15]) it was -0.364 and 0.452. In addition, the fluorescence slope in assay [6] was -0.457 (inactive) and -0.395 (inactive). Besides, the NADPH fluorescence slope in assay [7] was 1.6e-05 (inactive) and -1.1e-05 (inactive). Also, the slope in assay [8] was 0.00561 (inactive) and 0.00377 (inactive). Further, the call in assay [9] was inactive.
